Laboratory results as given in paper PMC13494018.
A number with no mark means an inactive call. How the calls were made is not given here.

B1: d4r5_design_ppi_343_dldesign_0_cycle1_af2pred (protein)
chain: GEEEEKKKKLNELQDEAAEAIGEVYLEAKKTGELELAKEVSKKVRKALKDPEEAKKAIEEAKKEAKKLKKKL
B2: d4r5_design_ppi_347_dldesign_0_cycle1_af2pred (protein)
chain: GREEEAKRVAEVILERLKDPKAQEAAKKTGEAGKAFLEAYELYKKDREAGIEYLAKEILKNPSWAQDFRENYAEEEAK
B3: d4r5_design_ppi_375_dldesign_0_cycle0_af2pred (protein)
chain: KEKEMANKLQEKIEELYSAATPEQQSKVSEKIKEARKAAKEAVKKYKEDEEKGKELFKKAEEILEEGLKEAK
B4: d4r5_design_ppi_375_dldesign_0_cycle1_af2pred (protein)
chain: AAKEMANELQELIEKLREASSVKDQNEVSKVIKEARKKAKEAIKAYEKDPELGKKLFEEAKEILEKALKKAE
B5: d4r5_design_ppi_378_dldesign_0_cycle0_af2pred (protein)
chain: AAAAAAAARAAMAAQAAANAAKAKEVFDKLAETYPEAKDEAKAKAAEVAAAFAATAAAGGDQAQLTANNNAAQDARSEVIAIANKK
B6: d4r5_design_ppi_384_dldesign_0_cycle0_af2pred (protein)
chain: AVTWDEILDIQARANYYLSEAKKLTEEAYKEAKKLYEEARKHYGEAAKYLADAPKVGEEAKKKAAEHAKEAEKLVKELEELVKKAKE
B7: d4r5_design_ppi_384_dldesign_0_cycle1_af2pred (protein)
chain: GITWDELMDIQADAFYYLSEAKKITPEAEAKAKELYQKSLEYYKKAAEYLAKAEEVGPEAKEEAKEYADKAAEEVEKLKKLVEEAKN
B8: d4r5_design_ppi_400_dldesign_0_cycle0_af2pred (protein)
chain: AAAAAAAKAAAKAAAEKDLKRAEEAYKNAKKNKDNKEIVFKNYAEIETKAARADALAAADPYAAEAAKKIKELAEEAEKILK
B9: d4r5_design_ppi_400_dldesign_0_cycle1_af2pred (protein)
chain: AAAEAAAKEAAKAKADELLKKAKESYEEAKKNKDNKELVFKYLADIEVKAAQADFLGAKDPYAKEKAKEIEKLAKEAEKILK
B10: d4r5_design_ppi_428_dldesign_0_cycle1_af2pred (protein)
chain: AAAAAETAAARERAARDLARAEAAAKAGKADPSKAPLAIAILEGVAERFEFYAKAAGPAAAAVAREAAERAKALAKEL
B11: d4r5_design_ppi_429_dldesign_0_cycle0_af2pred (protein)
chain: VEEAKKLGEEYIKKVKEAKDAKEALEIGEKAAKELVEKAKASEDGETAQAYLEAASEVKATALRQARKLEE
B12: d4r5_design_ppi_435_dldesign_0_cycle1_af2pred (protein)
chain: SKSKKEAEKMREATRAFKEAGKAAAAAIASGETGEEAIAAARAKAEEVIKEAKEVGEGAGEFAEMLKENLDKALAAAS
B13: d4r5_design_ppi_438_dldesign_0_cycle0_af2pred (protein)
chain: SKEEMERRAEQVEKAVEGAEEEAKEGTPEEALALLRSVLRRAKEVAEESKKYPEVKKRAEKALERAEKIKKELLEK
B14: d4r5_design_ppi_438_dldesign_0_cycle1_af2pred (protein)
chain: DLEELKRRAEQVELLVEMAEEEAKTGSKEEALALLNSAIRDAKEVAEEGAAYPEVSERAKAALERAEKIRKELLAS
B15: d4r5_design_ppi_448_dldesign_0_cycle0_af2pred (protein)
chain: MKEKLKKEAKEAEKKMEELIKKIEEANPEAGKVAREAREKGKASPKGREYTNKGISEAGKLAGPEVAPIAQEARQEAAAADAYKKII
B16: d4r5_design_ppi_459_dldesign_0_cycle1_af2pred (protein)
chain: DLEALKEKYLKETKAAAEKAAKIDKKVGDELKDLAELIKEGYGVKGNYNKAKALAAKAEADAKKEAALKA
B17: d4r5_design_ppi_466_dldesign_0_cycle0_af2pred (protein)
chain: SEAEEILRETVERATAAAAAEDPALAPRVRAAAERAAEIAKSQKSIEAAAGVLEIFADRAAAASPAAAAVAREGARRLEELAK
B18: d4r5_design_ppi_466_dldesign_0_cycle1_af2pred (protein)
chain: EEKKKILEEAAKEAAAAAKADNPELAPRVERLAKRAVEIGTKQKSVEAAAGVMENAADQAAAAAPAAAAVLKKGAEELEKLAK
B19: d4r5_design_ppi_473_dldesign_0_cycle1_af2pred (protein)
chain: GEAKRKKAEALLERYKARAEELIEKAKASDYVTAESYAISVETRFTDFAAAAEKDPATKEVAKRAKKVGKEYVEKLKKIAEEKKAAE

Molecular target: VTCN1, Q7Z7D3
Sequence (Q7Z7D3 whole entry): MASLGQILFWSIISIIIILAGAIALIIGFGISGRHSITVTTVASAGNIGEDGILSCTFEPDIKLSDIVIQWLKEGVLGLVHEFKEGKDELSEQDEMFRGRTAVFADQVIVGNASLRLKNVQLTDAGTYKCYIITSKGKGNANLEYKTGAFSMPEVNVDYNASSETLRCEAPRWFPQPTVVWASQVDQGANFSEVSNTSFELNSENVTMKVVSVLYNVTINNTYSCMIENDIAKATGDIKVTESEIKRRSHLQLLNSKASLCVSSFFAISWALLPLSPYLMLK

Binder	binding in a display sort
B1	not found
B2	not found
B3	not found
B4	not found
B5	not found
B6	not found
B7	not found
B8	not found
B9	not found
B10	not found
B11	not found
B12	not found
B13	not found
B14	not found
B15	not found
B16	not found
B17	not found
B18	not found
B19	not found
